A number with no mark means an inactive call. Activity calls are given as the source filed them.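 How the source made its calls, unless noted: active means inhibition of the reporter signal at or above 50%; inactive means inhibition below 50%.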

The nature of the first experiment: blockers of RIG-like receptor reporter activation – cell-based, Sendai virus stimulus, luciferase, 10K MLSCN set, TLR/RLR signaling modifier project, primary screen (AID 602276;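 active means inhibition at or above 50% at 10 µM; inactive means inhibition below 50%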;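 further: firefly luciferase from ISG56 promoter only with Renilla not read in this screen; 0% = Sendai virus plus DMSO and 100% = medium plus DMSO without virus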). The settings on record: HEK293 RL24 IRF3 luciferase reporter, at 10 µM, hits give high values. Background: A reporter such as luciferase makes a cellular process visible.
One may read the inhibition as the change of the read-out against control, counted positive when it falls. For `CC(C)Cc1ccc(C(C)C(=O)O)cc1` (stereo not given), the inhibition was -8.48%.

With `CC(C)(C)c1ccc(C(O)CCCN2CCC(C(O)(c3ccccc3)c3ccccc3)CC2)cc1` (stereo not given), the inhibition is 25.2%.

For `CC(=O)O[C@H]1C(=O)[C@]2(C)[C@H]([C@H](OC(=O)c3ccccc3)[C@]3(O)C[C@H](OC(=O)[C@H](O)[C@@H](NC(=O)c4ccccc4)c4ccccc4)C(C)=C1C3(C)C)[C@]1(OC(C)=O)CO[C@@H]1C[C@@H]2O`, the inhibition was 17.7%.

Consider `CC[N+](C)(C)Cc1ccccc1Br`, for which the inhibition is 19.3%.

In the case of `O=C1C(CCS(=O)c2ccccc2)C(=O)N(c2ccccc2)N1c1ccccc1` (stereo not given), the inhibition is 7.23%.

`CCC(=O)O[C@@H]1CC(=O)O[C@H](C)CC=CC=C[C@@H](O)[C@H](C)C[C@H](CC=O)[C@H](O[C@H]2O[C@H](C)[C@@H](O[C@H]3C[C@@](C)(O)[C@@H](OC(=O)CC)[C@H](C)O3)[C@H](N(C)C)[C@H]2O)[C@H]1OC`: the inhibition was -13.3%.

Turning to `Cc1nnc(SCC2=C(C(=O)O)N3C(=O)[C@@H](NC(=O)Cn4cnnn4)[C@H]3SC2)s1`, the inhibition was 9.64%.

Consider `O=C(O)c1cc(=O)c2c(OCC(O)COc3cccc4oc(C(=O)O)cc(=O)c34)cccc2o1`, for which the inhibition was 13.2%.

With `CC[C@H]1OC(=O)C[C@@H](O)[C@H](C)[C@@H](O[C@@H]2O[C@H](C)C[C@H](N(C)C)[C@H]2O)[C@@H](CC=O)C[C@@H](C)C(=O)C=C[C@]2(C)O[C@H]2[C@@H]1C`, the inhibition is 6.6%.

On to `CC(C)NCC(O)COc1cccc2[nH]ccc12` (stereo not given), for which the inhibition is -0.334%.

Another experiment in a line: TLR3 IRF3 reporter activation blockers – cell-based, poly I:C stimulus, luciferase, 10K MLSCN set, primary screen (AID 602277). The settings on record: HEK293-TLR3 RL24 IRF3 luciferase reporter, at 10 µM, hits give high values.
Regarding `CC(C)Cc1ccc(C(C)C(=O)O)cc1` (stereo not given), the inhibition is -4.09%.

Take `CC(C)(C)c1ccc(C(O)CCCN2CCC(C(O)(c3ccccc3)c3ccccc3)CC2)cc1` (stereo not given): the inhibition was 30%.

Take `CC(=O)O[C@H]1C(=O)[C@]2(C)[C@H]([C@H](OC(=O)c3ccccc3)[C@]3(O)C[C@H](OC(=O)[C@H](O)[C@@H](NC(=O)c4ccccc4)c4ccccc4)C(C)=C1C3(C)C)[C@]1(OC(C)=O)CO[C@@H]1C[C@@H]2O`: the inhibition is 44.3%.

For the compound `CC[N+](C)(C)Cc1ccccc1Br`, the inhibition is 30.2%.

Turning to `O=C1C(CCS(=O)c2ccccc2)C(=O)N(c2ccccc2)N1c1ccccc1` (stereo not given), the inhibition is 25.7%.

For the compound `CCC(=O)O[C@@H]1CC(=O)O[C@H](C)CC=CC=C[C@@H](O)[C@H](C)C[C@H](CC=O)[C@H](O[C@H]2O[C@H](C)[C@@H](O[C@H]3C[C@@](C)(O)[C@@H](OC(=O)CC)[C@H](C)O3)[C@H](N(C)C)[C@H]2O)[C@H]1OC`, the inhibition is -27.4%.

As for `Cc1nnc(SCC2=C(C(=O)O)N3C(=O)[C@@H](NC(=O)Cn4cnnn4)[C@H]3SC2)s1`, the inhibition is 21.6%.

Turning to `O=C(O)c1cc(=O)c2c(OCC(O)COc3cccc4oc(C(=O)O)cc(=O)c34)cccc2o1`, the inhibition was 13.9%.

As for `CC[C@H]1OC(=O)C[C@@H](O)[C@H](C)[C@@H](O[C@@H]2O[C@H](C)C[C@H](N(C)C)[C@H]2O)[C@@H](CC=O)C[C@@H](C)C(=O)C=C[C@]2(C)O[C@H]2[C@@H]1C`, the inhibition was 61.9% (active).

As to `CC(C)NCC(O)COc1cccc2[nH]ccc12` (stereo not given), the inhibition was 29.8%.

The values above are taken from PubChem BioAssay.
